This is an account of results in PubChem BioAssay.

The nature of assay [1]: compounds binding Alexa647 anti-His antibody – biochemical, small-molecule microarray, 635 nm fluorescence, artefact control for SMM control protein annotation, primary screen (AID 1128).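 Also: score merges feature fluorescence with signal-to-noise for each printed compound spot.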 The settings on record: higher = more signal.
For assay [2], the system named is Human papillomavirus type 1a E7 protein (residues 1-88). Put plainly: HPV1a E7 small-molecule binders, primary screen, biochemical, small-molecule microarray, residues 1-88, 635 nm (AID 1129). The note with it: small-molecule microarray binding, fluorescence 635 nm; higher = more signal.
The target in assay [3] is Focal adhesion kinase 1 (Homo sapiens) (UniProt Q05397). Put plainly: PTK2 protein binding on printed compound slides – biochemical, small-molecule microarray, 635/667 nm fluorescence, BSA, DTT, primary screen (AID 1130).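 Also: composite of spot emission at 667 nm and signal to noise over triplicate slides.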 The note with it: 635 nm fluorescence, higher = more signal.
For assay [4], the system named is Fibrinogen (Alexa647-labelled). Put plainly: Alexa647-fibrinogen binding to printed small molecules – biochemical, small-molecule microarray, 635/667 nm fluorescence, artefact control for SMM control-protein annotation, profiling panel (AID 1131).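 Also: z-score merges 667 nm fluorescence with per-spot signal-to-noise over triplicate slides.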 The settings on record: fibrinogen-A647 binding fluorescence, higher = more signal.
The target in assay [5] is Follistatin (Homo sapiens) (UniProt P19883). Put plainly: FST protein binding to printed compounds – biochemical, small-molecule microarray, 635/667 nm fluorescence, primary screen (AID 1132). The note with it: 635 nm fluorescence, higher = more signal.
In assay [6] the target is Fibroblast growth factor 2 (Homo sapiens) (UniProt P09038). Put plainly: basic fibroblast growth factor binding to printed compounds – biochemical, small-molecule microarray, 635/667 nm fluorescence, primary screen (AID 1133). The settings on record: FGF2, fluorescence 635/667, higher = more signal.
A short description of assay [7]: JC-1 mitochondrial potential readout, lung cancer cells – cell-based, A549, JC-1 fluorescence, basal, 24 h, 100 nL, profiling panel (AID 1138).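 Also: A549 lung adenocarcinoma cells under basal conditions with no added stimulus; test concentration not given here.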 The note with it: higher = more signal.
The test system of another assay is Lefty1. Put plainly: Lefty1 protein binding to printed compounds – biochemical, small-molecule microarray, 635/667 nm fluorescence, primary screen (AID 1139). The note with it: fluorescence 635/667, higher = more signal.
The subject of assay [8] is wheat germ agglutinin (Triticum aestivum), Alexa647-labelled. Put plainly: Alexa647-WGA lectin binding to printed small molecules – biochemical, small-molecule microarray, 635/667 nm fluorescence, artefact control for SMM control-protein annotation, profiling panel (AID 1140).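 Also: score merges 667 nm feature emission with signal to noise over triplicate slides.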 The settings on record: WGA-A647 binding, 635 nm fluorescence, higher = more signal.
Assay [9] addresses Luciferin 4-monooxygenase (Photinus pyralis) (UniProt P08659). Put plainly: inhibition of purified Photinus pyralis luciferase – biochemical, luminescence, purified enzyme, 2006 set, primary screen (AID 1141).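 Also: cell-free assay with purified firefly luciferase at 100 ng per well in PBS; test concentration not given here.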 The note with it: purified firefly luciferase, SteadyGlo luminescence, 30 min; higher = more signal, called active from +8 up or from −8 down.
Assay [10] concerns Wnt5a (protein binding on small-molecule microarray). Put plainly: small molecules binding Wnt5a protein – biophysical, small-molecule microarray, 635/667 nm fluorescence, primary screen (AID 1142).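 Also: fluorescence read at 667 nm with signal to noise per printed feature.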 The settings on record: 635 nm fluorescence, higher = more signal.
Assay [11] can be described thus: ATP-based viability of Huh7 replicon cells – cell-based, CellTiter-Glo luminescence, basal, 48 h, cytotoxicity control for HCV replication inhibitor project, primary screen (AID 1143).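 Also: Huh7 hepatoma cells carrying a hepatitis C replication reporter with no stimulus; test concentration not given here.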 The settings on record: higher = more signal, called active from +8 up or from −8 down. For orientation: A replicon is a self-replicating genome or part of one, used to study replication in cells.

Assay [12] in a line: Pseudomonas biofilm growth suppression – PAO1 strain, BacTiter-Glo luminescence, LB-PBS, primary screen (AID 1144). The settings on record: P. aeruginosa PAO1 biofilm, 12 h, higher = more signal.
Assay [13] in a line: basal CRE-LacZ reporter activity in PC12 – cell-based, unstimulated, primary screen (AID 1145). The note with it: no forskolin, luminescence, 4.5 h, higher = more signal, called active from +8 up or from −8 down.
Assay [14] can be described thus: forskolin-driven CRE-LacZ activity in PC12 – cell-based, CRE-LacZ reporter, forskolin-stimulated, primary screen (AID 1146).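 Also: PC12 cells with 6xCRE LacZ reporter stimulated by forskolin 10 µM; beta-galactosidase reporter signal reflecting CREB driven transcription.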 The note with it: luminescence, 4.5 h, higher = more signal, called active from +8 up or from −8 down.
The target of assay [15] is Streptavidin (Streptomyces avidinii) (UniProt P22629). Put plainly: compounds binding control protein streptavidin – biophysical, small-molecule microarray, 635/667 nm fluorescence, artefact control for SMM compound annotation, primary screen (AID 1147).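 Also: signal reflects streptavidin binding to arrayed compounds as a control protein.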 The note with it: higher = more signal.
Assay [16] is described as follows: probe aInhba binding on compound microarray – biochemical, small-molecule microarray, 635/667 nm fluorescence, primary screen (AID 1148).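 Also: score merges 667nm spot fluorescence with signal-to-noise for antibody binding to printed compounds.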 The note with it: higher = more signal.
Assay [17] has as its target Torsin-1A (Homo sapiens) (UniProt O14656). Put plainly: TOR1A wild-type binding on microarray – cell lysate, small-molecule microarray, lysate, 635/667 nm, primary screen (AID 1149). The note with it: COS7 hTOR1A-WT lysate, 635 nm fluorescence, higher = more signal.
Assay [18] shares this target. Put plainly: torsin A mutant lysate binding on microarrays – cell lysate, small-molecule microarray, COS7 lysate, 635/667 nm fluorescence, primary screen (AID 1150).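 Also: score pools 667 nm emission and signal to noise measuring lysate protein binding.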 The note with it: COS7 hTOR1A mutant lysate, 635 nm fluorescence, higher = more signal.
Assay [19] deals with Sonic hedgehog protein (Shh). Put plainly: Sonic hedgehog microarray binding compounds – biochemical, small-molecule microarray, 635/667 nm fluorescence, primary screen (AID 1151).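 Also: Shh protein binding to compounds spotted on small-molecule microarray slides; score combines spot fluorescence intensity with signal-to-noise across triplicate slides.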 The note with it: 635 nm fluorescence, higher = more signal.

Activity calls are given as the source filed them. Unless noted, no rule for the calls is given here.

Sequence of Torsin-1A (Homo sapiens) (O14656 whole entry, looked up): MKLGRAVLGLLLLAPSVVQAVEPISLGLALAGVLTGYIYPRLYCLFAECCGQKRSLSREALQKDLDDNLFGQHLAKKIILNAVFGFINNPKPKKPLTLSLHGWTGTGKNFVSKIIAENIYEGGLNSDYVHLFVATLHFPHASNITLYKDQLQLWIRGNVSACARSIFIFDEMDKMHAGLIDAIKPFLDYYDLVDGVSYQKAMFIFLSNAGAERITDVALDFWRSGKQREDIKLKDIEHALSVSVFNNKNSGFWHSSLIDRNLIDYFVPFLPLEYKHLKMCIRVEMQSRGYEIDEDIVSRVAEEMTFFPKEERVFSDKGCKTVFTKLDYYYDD
Sequence of Follistatin (Homo sapiens) (P19883 whole entry, looked up): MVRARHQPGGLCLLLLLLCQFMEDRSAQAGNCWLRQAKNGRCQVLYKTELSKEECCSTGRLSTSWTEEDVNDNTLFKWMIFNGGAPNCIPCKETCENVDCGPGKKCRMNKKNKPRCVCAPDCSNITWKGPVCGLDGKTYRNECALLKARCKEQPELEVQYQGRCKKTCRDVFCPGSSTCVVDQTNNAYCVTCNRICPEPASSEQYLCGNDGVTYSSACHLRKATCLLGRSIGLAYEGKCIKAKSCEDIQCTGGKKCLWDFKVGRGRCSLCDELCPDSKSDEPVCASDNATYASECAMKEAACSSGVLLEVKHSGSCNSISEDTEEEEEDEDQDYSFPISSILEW
Sequence of Luciferin 4-monooxygenase (Photinus pyralis) (P08659 whole entry, looked up): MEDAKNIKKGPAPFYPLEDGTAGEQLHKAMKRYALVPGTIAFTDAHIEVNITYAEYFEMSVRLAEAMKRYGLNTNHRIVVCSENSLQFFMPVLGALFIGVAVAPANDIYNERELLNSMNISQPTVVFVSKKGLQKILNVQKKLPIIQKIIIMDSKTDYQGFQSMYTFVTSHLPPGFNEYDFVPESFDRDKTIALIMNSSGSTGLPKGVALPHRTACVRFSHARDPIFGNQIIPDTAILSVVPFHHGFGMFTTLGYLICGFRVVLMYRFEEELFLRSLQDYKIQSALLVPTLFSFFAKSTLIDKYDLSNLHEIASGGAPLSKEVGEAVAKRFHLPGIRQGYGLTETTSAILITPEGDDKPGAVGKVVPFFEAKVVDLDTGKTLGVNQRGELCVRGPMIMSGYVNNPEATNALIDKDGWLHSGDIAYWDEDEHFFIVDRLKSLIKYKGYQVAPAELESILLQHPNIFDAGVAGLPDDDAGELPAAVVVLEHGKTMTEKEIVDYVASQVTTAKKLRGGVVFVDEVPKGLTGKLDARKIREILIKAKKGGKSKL
Sequence of Focal adhesion kinase 1 (Homo sapiens) (Q05397 whole entry, looked up): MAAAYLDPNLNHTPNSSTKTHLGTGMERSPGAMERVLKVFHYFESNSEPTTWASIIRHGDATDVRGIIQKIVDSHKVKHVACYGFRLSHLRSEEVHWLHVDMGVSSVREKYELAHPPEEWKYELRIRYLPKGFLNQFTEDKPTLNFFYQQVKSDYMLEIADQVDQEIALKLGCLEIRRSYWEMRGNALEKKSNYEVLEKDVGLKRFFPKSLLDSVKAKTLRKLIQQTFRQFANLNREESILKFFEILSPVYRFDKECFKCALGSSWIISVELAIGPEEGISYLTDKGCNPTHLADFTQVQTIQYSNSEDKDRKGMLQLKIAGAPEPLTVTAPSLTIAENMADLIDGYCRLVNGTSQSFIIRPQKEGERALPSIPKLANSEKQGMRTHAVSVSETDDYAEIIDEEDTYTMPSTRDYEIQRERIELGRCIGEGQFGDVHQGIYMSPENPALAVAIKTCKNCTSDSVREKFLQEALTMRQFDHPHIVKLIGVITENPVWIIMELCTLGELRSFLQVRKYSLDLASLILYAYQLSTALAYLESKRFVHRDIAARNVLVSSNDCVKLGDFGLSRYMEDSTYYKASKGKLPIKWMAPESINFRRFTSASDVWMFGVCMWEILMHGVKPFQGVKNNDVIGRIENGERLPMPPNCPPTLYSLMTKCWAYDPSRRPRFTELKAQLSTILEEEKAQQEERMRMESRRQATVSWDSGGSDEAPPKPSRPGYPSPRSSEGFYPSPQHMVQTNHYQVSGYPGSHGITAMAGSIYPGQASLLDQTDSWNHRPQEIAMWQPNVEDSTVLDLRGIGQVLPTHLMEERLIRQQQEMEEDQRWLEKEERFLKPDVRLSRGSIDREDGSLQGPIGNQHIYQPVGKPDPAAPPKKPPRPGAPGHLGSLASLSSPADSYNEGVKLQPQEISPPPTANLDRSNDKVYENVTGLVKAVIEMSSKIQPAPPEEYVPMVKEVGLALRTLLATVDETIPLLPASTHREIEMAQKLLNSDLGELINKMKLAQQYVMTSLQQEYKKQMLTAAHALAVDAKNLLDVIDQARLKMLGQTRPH
Sequence of Fibroblast growth factor 2 (Homo sapiens) (P09038 whole entry, looked up): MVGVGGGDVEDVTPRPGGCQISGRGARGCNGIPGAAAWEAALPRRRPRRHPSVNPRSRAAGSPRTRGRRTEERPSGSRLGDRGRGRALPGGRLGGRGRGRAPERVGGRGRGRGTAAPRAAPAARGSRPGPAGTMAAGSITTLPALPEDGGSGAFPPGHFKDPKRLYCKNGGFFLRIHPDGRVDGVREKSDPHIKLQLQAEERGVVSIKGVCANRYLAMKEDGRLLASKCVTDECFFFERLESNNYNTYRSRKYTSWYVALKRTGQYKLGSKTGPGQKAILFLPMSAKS
Sequence of Streptavidin (Streptomyces avidinii) (P22629 whole entry, looked up): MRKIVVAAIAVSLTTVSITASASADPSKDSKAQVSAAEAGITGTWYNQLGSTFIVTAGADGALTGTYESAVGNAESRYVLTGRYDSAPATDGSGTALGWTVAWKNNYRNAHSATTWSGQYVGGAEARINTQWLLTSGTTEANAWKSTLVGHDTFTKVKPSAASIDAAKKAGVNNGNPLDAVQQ

In the case of `C=C[C@@H](COC(=O)OC(C)(C)C)N(Cc1ccc(OC)cc1)S(=O)(=O)c1ccc(Br)cc1`, the composite z-score in assay [1] amounted to 1.03; in assay [2] it was 1.11; in assay [3], 0.43; in assay [4], 0.731; in assay [5], 0.844; in assay [6], 0.683. Also, the composite z-score with Lefty1 was 0.9; in assay [8], 0.285; in assay [10] it was 0.0249; in assay [15], 0.603; in assay [16], -0.0332; with Torsin-1A (Homo sapiens) [17], 0.604. Further, the composite z-score amounted to 0.299 in the assay with Torsin-1A (Homo sapiens) [18] and 1.57 in assay [19]. For the same molecule, the z-score in assay [7] was 3.28; in assay [9], -0.694 (inactive); in assay [11], -1.75 (inactive); in assay [12], 0.551 (inactive); in assay [13] it was 3.04 (inactive); in assay [14], 1.88 (inactive).

With `C=CCN1C(=O)[C@@]2(CC=C)N=C(c3ccc(OCCCO)cc3)O[C@H]2c2ccccc21`, the composite z-score was found to be 2.12 in [1]; 1.2 in assay [2]; 0.743 in assay [3]; 0.576 in assay [4]; 1.49 in assay [5]; 1.76 in assay [6]. The composite z-score turned out to be 1.17 with Lefty1; 0.503 in assay [8]; 1.39 in assay [10]; 0.26 in assay [15]; 0.33 in assay [16]; 0.537 with Torsin-1A (Homo sapiens) [17]. The composite z-score in the assay with Torsin-1A (Homo sapiens) [18] was found to be 0.658; in [19], 1.47. For the same molecule, the z-score in assay [7] was 2.66; in assay [9], -9.06 (active); in assay [11] it was -3.88 (inactive); in assay [12] it was -0.776 (inactive); in assay [13], 1.13 (inactive); in [14], -2.04 (inactive).

For `CN1C(=O)C2C=CC(C(O)c3ccc([N+](=O)[O-])cc3)N(N3CCCCC3)C2C1=O` (stereo not given), the composite z-score in assay [1] is 0.922; in assay [2], 1.18; in assay [3], 0.115; in assay [4] it was 0.938; in assay [5], 1.12; in assay [6], 0.651. The composite z-score in the assay with Lefty1 was -0.0977; in assay [8] it was 0.913; in assay [10], 0.466; in [15], 0.901; in assay [16], 0.464; with Torsin-1A (Homo sapiens) [17], 0.319. In addition, the composite z-score with Torsin-1A (Homo sapiens) [18] is 0.603; in [19], -0.041. The z-score in assay [7] is -0.39; in assay [9], -0.661 (inactive); in assay [11], 0.576 (inactive); in assay [12], -0.711 (inactive); in assay [13] it was 1.01 (inactive); in assay [14], 0.316 (inactive).

`CC(C)C[C@@H]1NC(=O)[C@@H]2C[C@H](C(=O)O)[C@H](c3cccc(OCCO)c3)N2C1=O`: the composite z-score is 2.29 in assay [1]; -0.312 in assay [2]; -0.176 in assay [3]; -0.0031 in assay [4]; 0.495 in [5]; 0.89 in [6]. For the same molecule, the composite z-score in the assay with Lefty1 is -0.375; in assay [8], 0.275; in [10], 0.64; in [15], -0.811; in assay [16], -0.209; in the assay with Torsin-1A (Homo sapiens) [17], 0.198. Moreover, the figures for the composite z-score (with Torsin-1A (Homo sapiens) [18]; in [19]) were 1.09 and 0.188, respectively. The z-score in assay [7] was -0.0906; in [9], -0.291 (inactive); in assay [11], -1.07 (inactive); in assay [12], 0.133 (inactive); in assay [13], 0.826 (inactive); in assay [14], 1.41 (inactive).

For the molecule `O=C1NC(=O)C2C1C=CC(C(O)c1cccs1)N2Nc1ccc(Cl)cc1Cl` (stereo not given), the composite z-score was 0.541 in assay [1]; -0.443 in assay [2]; -0.0686 in assay [3]; -0.868 in assay [4]; -0.222 in [5]; -0.534 in [6]. The composite z-score in the assay on Lefty1 was -0.245; in [8], 0.22; in assay [10], -0.0653; in assay [15], -0.695; in [16], -0.118; with Torsin-1A (Homo sapiens) [17], 0.352. Further, the composite z-score with Torsin-1A (Homo sapiens) [18] was 0.112; in assay [19] it was -0.0963. For the same molecule, the z-score in assay [7] was -0.384; in assay [9], -1.64 (inactive); in [11] it was 0.0581 (inactive); in [12] it was -0.24 (inactive); in assay [13] it was -0.136 (inactive); in assay [14], -0.109 (inactive).
